Drawing on PubChem BioAssay AID686978 (National Center for Advancing Translational Sciences (NCATS), 2013), this text covers Potency for 30 compounds.

About 64,000 (15%) of roughly 420,000 compounds were called active. Inconclusive results (about 27%) are left out. The call rests on the fitted dose curve; in most records, active means well fitted inhibition curve with a large enough effect; inconclusive means small, poorly fitted or top-dose-only effect; inactive means flat fitted curve, though single readings scatter. The list is a sample of the results. Where a call stands in place of a potency, no number is given.
Potency means the concentration at half of the fitted maximal effect.

This assay can be described thus: qHTS for Inhibitors of human tyrosyl-DNA phosphodiesterase 1 (TDP1): qHTS in cells in absence of CPT. Further: nearly all actives have a fitted effect of over 55% in size. The settings on record: DT40 Tdp1-/- hTDP1 cells, no CPT, ATP luminescence, 48 h; activity change, negative = growth inhibition: at 46.2 µM (top of the series). The method, boiled down: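 Chicken DT40 Tdp1-/- cells stably complemented with human TDP1 were seeded at 400 cells/well with DMSO in place of 20 nM camptothecin. After compound pinning, cells grew at least 48 hr at 37 °C; viability read by CellTiter-Glo luminescence.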
In general terms: qHTS replaces the single test concentration by a dilution series.
Turning to `O=C(N1CCOCC1)N(Cc1ccccc1)c1ccccn1`, the Potency result is “inactive”.

As to `CC1CCC(NC(=O)c2ccc(N3CCCC3=O)cc2)CC1` (stereo not given), the Potency entry is “inactive”.

As for `COc1ccc2c(c1OC)C(=O)N(c1ncn[nH]1)C2`, the Potency entry is “inactive”.

As for `CCOC(=O)[C@]12CCCC=C1N(Cc1cccc3ccccc13)C(=O)[C@H](CC(=O)NCC13CC4CC(CC(C4)C1)C3)C2`, the Potency was 23.1 µM (active).

As to `O=C1CCC/C=C/C[C@@H](CC(=O)N(CCO)Cc2ccccc2)C(=O)NC[C@H](c2ccccc2)O1`, the Potency result was “inactive”.

For `CN(C)C(=O)c1nc2ccc(Cl)cn2c1CN1CCN(c2ncccn2)CC1`, the Potency entry is “inactive”.

For `O=C(CN1CCOCC1)Nc1ccccc1`, the Potency entry was “inactive”.

In the case of `O=C1CCCN1CCCNc1ncnc2c1[nH]c1ccccc12`, the Potency entry was “inactive”.

`COC(C[C@H](O)CC(=O)[C@@H](C)OCc1ccccc1)OC`: the Potency entry was “inactive”.

Take `CC(CNC(=O)Cn1cnc2c(OCc3ccccc3)ncnc21)c1ccccc1` (stereo not given): the Potency result was “inactive”.

On to `CCCc1nc(-c2ccccc2O)n(-c2ccccc2)n1`, for which the Potency entry was “inactive”.

As to `CCOc1ccccc1NC(=S)N1CCN(c2cccc(C)c2C)CC1`, the Potency was 8.2 µM (active).

On to `CCC1OC(c2ccc([N+](=O)[O-])cc2)=Nc2ccccc21` (stereo not given), for which the Potency entry is “inactive”.

On to `O=C(O)CCC(=O)NCc1ccc(C(=O)O)cc1`, for which the Potency result is “inactive”.

In the case of `N#CCCN(C(=O)COC(=O)C1CCN(c2ccc(C(F)(F)F)cn2)CC1)c1ccc(F)cc1`, the Potency entry was “inactive”.

For `Cn1c(=O)c2c(-c3ccccc3Br)n(Cc3ccccc3)cc2n(C)c1=O`, the Potency was 18.4 µM (active).

As to `COc1ccc(S(=O)(=O)Nc2ccc3c(c2)OCO3)cc1Cl`, the Potency result is “inactive”.

For `CC(C)c1ccc(Cn2c(COc3ccccc3)nc3ccccc32)cc1`, the Potency was 20.6 µM (active).

On to `COc1ccccc1NC(=O)c1ccc(N2CC3CC(C2)c2cccc(=O)n2C3)c(NC(=O)c2cccnc2)c1` (stereo not given), for which the Potency result was “inactive”.

For `Cc1ccccc1CNC(=O)CCC(=O)N1Cc2ccccc2Oc2ncccc21`, the Potency result was “inactive”.

`O=C(NCCc1ccc(Cl)cc1)c1ccc2c(c1)N(Cc1ccc(F)cc1)C(=O)CS2`: the Potency is 29.1 µM (active).

`Cc1cc(-c2ccccc2)nc(N2CCC(C(=O)NC34CC5CC(CC(C5)C3)C4)CC2)n1`: the Potency entry is “inactive”.

Turning to `c1ccc(-c2c[nH]c(-c3ccccc3)c2)cc1`, the Potency result was “inactive”.

Turning to `O=C(CCCOc1ccccc1)NNC(=O)c1ccc(Cl)cc1`, the Potency entry is “inactive”.

As to `COc1ccc2sc(-c3ccc(N(C)C)cc3)c(-c3ccc4cc[nH]c4c3)c2c1`, the Potency result is “inactive”.

For the compound `Cc1ccc(CNC(=O)CCNS(=O)(=O)c2ccc3c(c2)oc(=O)n3C)cc1`, the Potency entry was “inactive”.

For the compound `C=CCn1c(SCC(N)=O)nnc1-c1cc2c(s1)CCC(CC)C2` (stereo not given), the Potency entry is “inactive”.

Take `O=C1COc2ccc(C(=O)CSc3ccc(Br)cc3)cc2N1`: the Potency was 16.4 µM (active).

For `Cc1cc(NC(=O)CCC2COc3ccccc3O2)no1` (stereo not given), the Potency result is “inactive”.

For the compound `CCc1ccc(CCC(=O)Nc2ccc(S(N)(=O)=O)cc2)o1`, the Potency result is “inactive”.
